# Inconclusive results are not listed. The source made the active and inactive calls. The calls were made as follows, unless noted: active = hit-call score of the fitted dose curve at least 0.9, where 1 is the maximum; inactive = score below 0.9.
# Columns and labels:
# [1] = target: Transcription factor Sp1 (Homo sapiens) (UniProt P08047); assay: ATG_Sp1_CIS: Attagene CIS-FACTORIAL HepG2 Assay for human Specificity Protein 1 (Sp1) (AID 2282961); conditions: HepG2 Sp1 cis-reporter transcription, actives raise or lower the signal
# How it was run: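 After transient transfection of HepG2 cells with cis-promoter reporter units and 24 h chemical treatment, reporter transcripts were quantified by RT-PCR and capillary electrophoresis fluorescence. Gain- and loss-of-signal fitted against DMSO.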
# [2] = ATG_SREBP_CIS: Attagene CIS-FACTORIAL HepG2 Assay for human Sterol Regulatory Element Binding (SREBP) (AID 2282962); conditions: HepG2 Attagene cis-factorial SREBP reporter, mRNA; actives raise or lower the signal
# How it was run: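 Endogenous SREBP activity read as cis-element-driven reporter transcript in transiently transfected HepG2, 24 h post-dosing; quantified via RT-PCR plus capillary electrophoresis of fluorescent fragments. Gain or loss of signal fitted relative to DMSO baseline.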
# [3] = target: Signal transducer and activator of transcription 3 (Homo sapiens) (UniProt P40763); assay: ATG_STAT3_CIS: Attagene CIS-FACTORIAL HepG2 Assay for human Signal Transducer and Activator of Transcription 3 (STAT3) (AID 2282963); conditions: HepG2, Attagene cis-factorial STAT3 reporter transcription; actives raise or lower the signal
# How it was run: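 Readout: fluorescent reporter mRNA fragments resolved by capillary electrophoresis. Setup: HepG2 transfected with MRTUs reporting endogenous transcription-factor activity, dosed 24 h. Gain or loss of signal fitted bidirectionally against DMSO control.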
# [4] = ATG_TA_CIS: Attagene CIS-FACTORIAL HepG2 Assay for human TA Basal Promoter (AID 2282964); conditions: HepG2 Attagene CIS-factorial TA basal promoter reporter; actives raise or lower the signal
# How it was run: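 HepG2 cells transiently transfected with multiple reporter units under cis promoter elements, reporting endogenous transcription factor activity; this endpoint tracks the TA basal promoter as background control. Reporter mRNA after 24 h dosing measured by RT-PCR/capillary electrophoresis; bidirectional fits versus DMSO.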
# [5] = ATG_TCF_b_cat_CIS: Attagene CIS-FACTORIAL HepG2 Assay for human T-Cell-Factor with beta-catenin (TCF/b-cat) (AID 2282965); conditions: HepG2 TCF/beta-catenin cis-reporter transcription, actives raise or lower the signal
# How it was run: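 HepG2, transient MRTU transfection, cis-element-driven reporters (endogenous TFs). 24 h compound exposure. Readout: reporter mRNA by RT-PCR + 6-FAM primer extension, HpaI digest, capillary electrophoresis. Gain/loss fit vs DMSO baseline.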
# [6] = ATG_TAL_CIS: Attagene CIS-FACTORIAL HepG2 Assay for human TAL Basal Promoter (AID 2282966); conditions: HepG2 Attagene cis-factorial TAL promoter reporter; actives raise or lower the signal;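 also: background control endpoint measuring basal TAL promoter reporter mRNA not a specific factor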
# How it was run: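 After 24 hours of chemical exposure, transfected HepG2 cells yielded RNA that was converted to 6-FAM-labelled, HpaI-digested reporter fragments for capillary electrophoresis. Values derive from bidirectional fitting against DMSO controls.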
# [7] = ATG_TGFb_CIS: Attagene CIS-FACTORIAL HepG2 Assay for human Transforming Growth Factor (TGF) (AID 2282967); conditions: HepG2 Attagene CIS TGFb reporter, mRNA transcription; actives raise or lower the signal
# How it was run: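 HepG2 cells transiently transfected with cis-promoter-driven multiple reporter units measure endogenous TF activity; reporter mRNA quantified at 24 h by RT-PCR, FAM labeling, HpaI digestion and capillary electrophoresis. Bidirectional fit vs DMSO.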
# [8] = ATG_VDRE_CIS: Attagene CIS-FACTORIAL HepG2 Assay for human Vitamin D Receptor Element (VDRE) (AID 2282968); conditions: HepG2 VDRE cis-reporter transcription, actives raise or lower the signal
# How it was run: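 Transient MRTU transfection of HepG2, 24 h compound exposure. Readout: reporter transcripts via RT-PCR and capillary electrophoresis, fluorescence. Bidirectional fit vs DMSO.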
# [9] = target: Nuclear receptor subfamily 1 group I member 3 (Homo sapiens) (UniProt Q14994); assay: ATG_CAR_TRANS: Attagene TRANS-FACTORIAL HepG2 Assay for human Constitutive Androstane Receptor (CAR) (AID 2282969; active = hit-call score of the fitted dose curve at least 0.9, where 1 is the maximum;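 also: activators raise reporter mRNA above DMSO so AC50 marks induction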); conditions: HepG2 Attagene TRANS-FACTORIAL CAR reporter
# How it was run: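 Transiently transfected HepG2, multiplex TRANS reporters (CAR-Gal4 chimera driving GAL4-UAS reporter). 24 h dosing. Readout: reporter transcript by RT-PCR + capillary electrophoresis, fluorescence intensity; positive direction vs DMSO.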
# [10] = target: Estrogen receptor (Homo sapiens) (UniProt P03372); assay: ATG_ERa_TRANS: Attagene TRANS-FACTORIAL HepG2 Assay for human Estrogen Receptor alpha (ERa) (AID 2282970; active = hit-call score of the fitted dose curve at least 0.9, where 1 is the maximum); conditions: HepG2 Attagene TRANS ERa GAL4 reporter, mRNA
# How it was run: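 Liver-derived HepG2 cells expressing chimeric nuclear receptor-Gal4 proteins from transient transfection were exposed for 24 hours. Gain of reporter mRNA signal versus DMSO, read by capillary electrophoresis of FAM-labelled PCR products, was recorded.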
# Chain of Transcription factor Sp1 (Homo sapiens) (P08047 whole entry, looked up): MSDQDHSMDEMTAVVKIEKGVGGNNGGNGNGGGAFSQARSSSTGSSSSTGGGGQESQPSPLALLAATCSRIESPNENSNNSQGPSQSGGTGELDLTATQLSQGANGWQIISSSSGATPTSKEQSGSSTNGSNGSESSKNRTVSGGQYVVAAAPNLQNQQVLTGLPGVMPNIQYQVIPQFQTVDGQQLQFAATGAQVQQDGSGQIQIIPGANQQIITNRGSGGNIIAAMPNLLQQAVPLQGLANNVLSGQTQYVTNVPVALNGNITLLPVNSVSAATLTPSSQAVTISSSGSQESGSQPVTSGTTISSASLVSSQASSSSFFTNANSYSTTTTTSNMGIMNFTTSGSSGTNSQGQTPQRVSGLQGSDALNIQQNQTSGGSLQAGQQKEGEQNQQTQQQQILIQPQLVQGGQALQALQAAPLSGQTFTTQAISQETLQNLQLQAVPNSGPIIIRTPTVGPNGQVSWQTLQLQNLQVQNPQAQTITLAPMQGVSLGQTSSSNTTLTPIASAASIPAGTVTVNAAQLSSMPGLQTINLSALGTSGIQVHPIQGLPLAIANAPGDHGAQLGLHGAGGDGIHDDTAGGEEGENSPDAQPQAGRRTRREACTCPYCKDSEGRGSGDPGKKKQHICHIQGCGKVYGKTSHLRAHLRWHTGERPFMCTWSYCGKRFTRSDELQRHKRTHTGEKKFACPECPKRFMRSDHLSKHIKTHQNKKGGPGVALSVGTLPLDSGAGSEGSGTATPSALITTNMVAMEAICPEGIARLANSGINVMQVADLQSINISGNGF
# Chain of Nuclear receptor subfamily 1 group I member 3 (Homo sapiens) (Q14994 whole entry, looked up, the tested form may be a part): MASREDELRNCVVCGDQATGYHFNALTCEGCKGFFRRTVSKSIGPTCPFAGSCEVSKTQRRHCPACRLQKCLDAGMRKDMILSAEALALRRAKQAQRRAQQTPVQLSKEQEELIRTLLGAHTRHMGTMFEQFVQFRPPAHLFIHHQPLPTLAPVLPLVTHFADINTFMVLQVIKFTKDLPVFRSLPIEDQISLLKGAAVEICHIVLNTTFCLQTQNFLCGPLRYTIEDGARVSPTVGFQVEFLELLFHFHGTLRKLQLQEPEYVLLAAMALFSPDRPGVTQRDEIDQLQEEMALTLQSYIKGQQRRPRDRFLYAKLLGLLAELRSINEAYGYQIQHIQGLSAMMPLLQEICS
# Chain of Estrogen receptor (Homo sapiens) (P03372 whole entry, looked up, the tested form may be a part): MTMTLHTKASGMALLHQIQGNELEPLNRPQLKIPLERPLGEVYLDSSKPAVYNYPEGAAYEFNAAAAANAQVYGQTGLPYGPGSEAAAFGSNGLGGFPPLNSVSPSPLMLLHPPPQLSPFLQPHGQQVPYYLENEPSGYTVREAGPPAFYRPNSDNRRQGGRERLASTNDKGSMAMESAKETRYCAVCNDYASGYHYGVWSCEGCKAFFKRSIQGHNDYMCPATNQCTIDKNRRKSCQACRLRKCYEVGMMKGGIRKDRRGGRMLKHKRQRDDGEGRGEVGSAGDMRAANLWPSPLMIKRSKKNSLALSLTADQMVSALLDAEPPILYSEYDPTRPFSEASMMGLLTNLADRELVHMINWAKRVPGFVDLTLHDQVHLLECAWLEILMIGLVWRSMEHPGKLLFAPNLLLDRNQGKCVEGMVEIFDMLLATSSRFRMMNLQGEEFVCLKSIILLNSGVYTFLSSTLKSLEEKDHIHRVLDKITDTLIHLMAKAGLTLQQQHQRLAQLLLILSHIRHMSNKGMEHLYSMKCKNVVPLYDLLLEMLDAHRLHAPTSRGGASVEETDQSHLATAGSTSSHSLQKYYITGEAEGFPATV
# Chain of Signal transducer and activator of transcription 3 (Homo sapiens) (P40763 whole entry, looked up, the tested form may be a part): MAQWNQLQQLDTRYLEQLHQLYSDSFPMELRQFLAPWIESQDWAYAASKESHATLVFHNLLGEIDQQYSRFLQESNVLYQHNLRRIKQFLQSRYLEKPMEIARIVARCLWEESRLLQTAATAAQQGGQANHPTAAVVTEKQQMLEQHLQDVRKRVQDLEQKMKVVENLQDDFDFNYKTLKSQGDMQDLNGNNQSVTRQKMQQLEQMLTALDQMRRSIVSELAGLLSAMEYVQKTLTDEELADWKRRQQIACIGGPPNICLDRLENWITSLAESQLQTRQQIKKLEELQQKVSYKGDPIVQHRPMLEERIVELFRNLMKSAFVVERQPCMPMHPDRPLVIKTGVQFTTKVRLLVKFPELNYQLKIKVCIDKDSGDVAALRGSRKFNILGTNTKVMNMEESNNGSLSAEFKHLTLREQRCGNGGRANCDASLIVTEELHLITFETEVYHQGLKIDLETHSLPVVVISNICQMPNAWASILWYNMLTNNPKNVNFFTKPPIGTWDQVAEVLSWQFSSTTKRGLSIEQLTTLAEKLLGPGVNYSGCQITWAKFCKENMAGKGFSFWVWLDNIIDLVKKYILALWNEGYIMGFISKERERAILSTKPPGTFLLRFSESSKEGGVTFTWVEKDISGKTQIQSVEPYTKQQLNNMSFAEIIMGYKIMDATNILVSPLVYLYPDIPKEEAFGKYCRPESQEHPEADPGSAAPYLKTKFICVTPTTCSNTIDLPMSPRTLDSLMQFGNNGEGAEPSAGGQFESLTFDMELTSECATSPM
Compound,outcome [1],outcome [2],outcome [3],outcome [4],outcome [5],outcome [6],outcome [7],AC50 [8],outcome [9],AC50 [10],AC50 [2],outcome [8],outcome [10],AC50 [1],AC50 [4],AC50 [5]
COP(=S)(OC)Oc1c(Cl)cc(C)cc1Cl,inactive,inactive,inactive,inactive,inactive,inactive,inactive,7.7 µM (active),inactive,3.3 µM (active),–,–,–,–,–,–
CC1(C)CCC(Cc2ccc(Cl)cc2)C1(O)Cn1cncn1 (configuration not stated),inactive,–,inactive,inactive,inactive,inactive,inactive,17.7 µM (active),–,5.3 µM (active),9.3 µM (active),–,–,–,–,–
Clc1ccc(C2(Cn3cncn3)CC(Br)CO2)c(Cl)c1 (configuration not stated),inactive,–,inactive,inactive,inactive,inactive,inactive,6.89 µM (active),–,6.86 µM (active),8.75 µM (active),–,–,–,–,–
CNC(=O)O/N=C/C(C)(C)S(C)=O (configuration not stated),inactive,inactive,inactive,inactive,–,inactive,inactive,–,inactive,–,–,inactive,inactive,–,–,–
c1cc[c]([Hg][c]2ccccc2)cc1,–,inactive,inactive,inactive,–,inactive,inactive,27.3 µM (active),–,–,–,–,inactive,24.5 µM (active),–,–
CC(=O)C=C(C)C,inactive,inactive,inactive,inactive,–,inactive,inactive,–,–,–,–,inactive,inactive,–,–,–
CC(C)(C)c1cc(O)ccc1O,inactive,inactive,inactive,–,–,inactive,inactive,–,–,33.6 µM (active),–,–,–,–,138 µM (active),119 µM (active)
Cc1cc(=O)[nH]o1,inactive,inactive,inactive,inactive,–,inactive,inactive,–,–,–,–,–,inactive,–,–,–
CCc1ccccc1N,inactive,inactive,inactive,inactive,–,inactive,inactive,–,inactive,–,–,inactive,inactive,–,–,–
ClCCBr,inactive,inactive,inactive,inactive,inactive,inactive,inactive,–,inactive,–,–,–,inactive,–,–,–
CCN1CCC2(CC1)COc1cc3c(cc12)N(C(=O)c1ccc(-c2ccc(-c4nnc(C)o4)cc2C)cc1)CC3,inactive,inactive,inactive,inactive,–,inactive,inactive,–,inactive,–,–,inactive,inactive,–,–,–
CC(C)(c1ccccc1)c1ccc(O)c(C(C)(C)c2ccccc2)c1,–,–,inactive,inactive,–,inactive,inactive,0.702 µM (active),inactive,5.55 µM (active),4.24 µM (active),–,–,7.78 µM (active),–,–
Cc1ccc2ccccc2c1C,inactive,inactive,inactive,inactive,–,inactive,inactive,–,inactive,–,–,–,inactive,–,–,–
